Assay outcomes from PubChem BioAssay.
Only some compounds are listed: those with a hit (about 19% of all), similar ones and a draw of the others.
IL-1B inflam inh – blocks inflammasome-driven IL-1 beta release | AID 743279 | THP-1 LPS/ATP IL-1B secretion, AlphaLISA, 16 h; hits give low values | 360,000 compounds, 4.7% hits | activity change, % at 57.5 µM; in the data active = activity change below about -50%; inconclusive = mostly about -30% to -49%; also: % is scaled to controls: 0 for no effect and ±100 for the full control effect
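Secreted IL-1B measured by AlphaLISA bead assay after 16 h compound exposure of THP-1 cells; compounds (final up to 57.5 uM) added 1 h before LPS (250 ng/mL) and ATP (1.25 mM) stimulation; lower signal means less secretion.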
S-ASM inh – inhibitors of human secretory acid sphingomyelinase; P17405; placental ASM, HMU-PC fluorogenic substrate, 60 min; Potency, µM (highest dose often 57.5 µM), inactives show at the top dose activity change, negative = inhibition, hits mostly inhibitors; 340,000 compounds, 0.006% hits; also: potency is read from the fitted curve at half-maximal effect
Target sequence (P17405 47-631 limits assumed): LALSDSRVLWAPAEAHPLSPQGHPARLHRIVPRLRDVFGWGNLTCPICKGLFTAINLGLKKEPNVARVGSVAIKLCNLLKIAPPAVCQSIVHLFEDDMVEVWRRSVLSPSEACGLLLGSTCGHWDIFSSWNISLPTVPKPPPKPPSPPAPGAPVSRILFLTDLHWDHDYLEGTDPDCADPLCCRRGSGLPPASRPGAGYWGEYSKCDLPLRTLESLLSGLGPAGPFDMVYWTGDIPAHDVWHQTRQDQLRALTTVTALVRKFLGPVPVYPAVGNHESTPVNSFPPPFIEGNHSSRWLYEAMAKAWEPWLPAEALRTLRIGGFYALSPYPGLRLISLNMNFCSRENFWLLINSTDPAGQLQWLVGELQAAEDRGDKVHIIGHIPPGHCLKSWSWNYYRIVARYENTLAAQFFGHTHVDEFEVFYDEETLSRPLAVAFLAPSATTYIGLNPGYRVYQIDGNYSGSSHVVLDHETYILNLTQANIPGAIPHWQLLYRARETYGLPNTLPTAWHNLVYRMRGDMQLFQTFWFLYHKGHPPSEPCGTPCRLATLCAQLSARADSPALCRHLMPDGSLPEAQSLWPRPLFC
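Human placenta-derived ASM preincubated with compound 10 min at room temperature, then reacted with 9 uM (final) fluorogenic HMU-PC substrate for 60 min at 37 C. Stop solution raises pH to 10; fluorescence read at Ex 386/Em 447 nm.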
DT40 TDP1 CPT – DT40-hTDP1 cell growth loss with CPT; chicken DT40 Tdp1-/-;hTDP1 cells + 20 nM CPT, ATP luminescence, 48 h; Potency, µM (highest dose often 46.2 µM), without a hit: at the top dose activity change, negative = growth inhibition, actives largely listed as inhibitors; 420,000 compounds, 12% hits; AID 686979; also: potency is read from the fitted curve at half-maximal effect; % is scaled to controls: 0 for no effect and ±100 for the full control effect; nearly all actives have a fitted effect of over 55% in size
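Cell growth measured by CellTiter-Glo luminescence after a minimum 48 h, 37 C compound exposure with 20 nM CPT in Tdp1-knockout DT40 cells stably expressing hTDP1, seeded 400/well; qHTS titration format.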
HepG2 tox – HepG2 cytotoxicity, counter-screen for TGF-b inhibitors. 410,000 compounds, 0.76% hits. Potency, µM (top dose mostly 46.1 µM), without a hit: top-dose activity change, negative = cytotoxicity, usual class: cytotoxic. HepG2 CAGA-GFP viability, ATP luminescence, 18 h; also: potency is read from the fitted curve at half-maximal effect
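HepG2 CAGA-GFP cells (1000/well, DMEM with 1% FBS) received compound, then TGF-beta at 500 pg/mL final, and were incubated 18 hours at 37 degrees C. Viability was read by CellTiter-Glo luminescence. Media-only wells were set as complete cell-killing and DMSO as no toxicity.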
TDP1 cell noCPT – qHTS for Inhibitors of human tyrosyl-DNA phosphodiesterase 1 (TDP1): qHTS in cells in absence of CPT; DT40 Tdp1-/- hTDP1 cells, no CPT, ATP luminescence, 48 h; Potency, µM (titrated, usually from 46.2 µM), for inactives: top-dose activity change, negative = growth inhibition, actives largely listed as inhibitors; 420,000 compounds, 15% hits; AID 686978, 2013; also: potency is read from the fitted curve at half-maximal effect; % is scaled to controls: 0 for no effect and ±100 for the full control effect; nearly all actives have a fitted effect of over 55% in size
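Luminescent ATP content (CellTiter-Glo) served as the growth readout. Knockout chicken DT40 cells expressing human TDP1 were exposed to compounds without camptothecin for a minimum 48 hr at 37 °C.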
TGFb inhibitor – inhibitors of TGF-b signaling | HepG2 CAGA-GFP TGF-b/SMAD3 reporter, GFP fluorescence, 18 h; TGF-beta stimulated, 500 pg/mL final | Potency, µM (titrated, usually from 46.1 µM), inactives show top-dose activity, negative = inhibition, most hits filed as inhibitors | 410,000 compounds, 1.2% hits | AID 588855; also: potency is read from the fitted curve at half-maximal effect; % is scaled to controls: 0 for no effect and ±100 for the full control effect; nearly all actives have a fitted effect of over 65% in size
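First, reporter cells (HEPG2 CAGA-GFP) rested 2 h at 37 degrees C. Next, compounds were pinned in and TGF-beta added to 500 pg/mL final. After 18 h, GFP was imaged per cell and summed per well.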
An asterisk follows results filed as active; u = inconclusive; x = no result shown; [ ] = another dose, or the depositor's remark. Unless noted, calls follow the shape of the dose curve; as a rule, active = well fitted curve in the direction sought with a large enough effect; inconclusive = small, poorly fitted or top-dose-only effect, or another doubt; inactive = no such curve, though single readings can be large; an effect the other way counts as inactive or inconclusive.

SMILES	IL-1B inflam inh	S-ASM inh	DT40 TDP1 CPT	HepG2 tox	TDP1 cell noCPT	TGFb inhibitor
Cc1c(Cl)cccc1NC(=S)N/N=C/c1ccccc1Cl	4	0%	u	-24%	u	u
NNC(=O)Cn1c(-c2ccccc2)cc(=O)n2ncnc12	5	-1%	-2%	-51%	2%	0%
Cc1ccc(C)c2c(/C=C/c3ccc(N(C)C)cc3)ccnc12	x	x	u	-43%	u	17%
O=S(=O)(c1cccc(C(F)(F)F)c1)N1CCCC1c1cccnc1 (stereo not drawn)	x	1%	-3%	17%	u	15%
CCCCn1c(N)c(N(Cc2ccccc2OC)C(=O)COc2ccc(C)cc2)c(=O)[nH]c1=O	10	x	1%	-2%	0%	1%
Cc1nc2cc(NC(=O)[C@@H]3C[C@@H](Sc4ccccn4)CN3Cc3ccc4c(c3)OCCO4)ccc2s1	x	x	8%[9.04 µM]	x	-9%	x
COc1ccccc1NC(=O)C1=C(C)Nc2c(C(=O)Nc3ccc(C)cc3)cnn2C1c1cccc(OC)c1OC (stereo not drawn)	x	x	u	1%	u	-2%
CCOc1c(CC2C(=O)Nc3ccc(Br)cc32)cccc1OC (stereo not drawn)	x	x	u	-28%	16µM*	-20%
CCCCn1c(SCC(=O)Nc2ccc3c(c2)OCO3)nc2c1c(=O)n(C)c(=O)n2C	-20	-15%	16µM*	-2%	u	u
CC(NCC(=O)Nc1ccccc1C(=O)NC1CC1)c1cccc(C(F)(F)F)c1 (stereo not drawn)	-12	-1%	u	-22%	u	-10%
O=C(NCCCc1nc2ccccc2n1CCCOc1ccccc1)C1CCCCC1	x	x	11µM*	-7%	10µM*	-4%
CN(C(=O)c1cccc(NC(=O)Cc2ccc(NC(=O)C3CCCN(C(=O)c4ccccc4)C3)cc2)c1)C1CCCC1 (stereo not drawn)	14	-10%	u	-11%	u	u
CCc1cccc(-n2nnc(-c3nsc(NC(=O)c4cccs4)n3)c2C)c1	x	x	u	16µM*	u	u
CN1c2ccccc2C(C)(C)[C@]12C=Cc1cc(O)ccc1O2	37	-2%	2.6µM*	-38%	7.3µM*	18µM*
Nc1nc(N)c(N=Nc2ccccc2)c(=O)[nH]1	u	0%	21µM*	2%	5.8µM*	-1%
CC(=O)N(CCC(Cc1ccccc1)c1ccc2c(c1)OCO2)Cc1ccc(Cl)cc1 (stereo not drawn)	u	u	u	10µM*	16µM*	u
C=CCc1ccc(OCCOCCOc2cccc3ccc(C)nc23)c(OC)c1	-10	0%	18µM*	-26%	11µM*	-24%
O=C(COc1ccc(Cl)cc1)NCCc1csc(-c2cccc(F)c2)n1	x	x	u	-47%	u	u
CNCCCOc1ccc(Cl)cc1C(C)(C)C	-72*	-2%	u	-101%	16µM*	u
COc1ccccc1-c1cc(C(=O)N/N=C\c2cnn(C)c2C)c2ccccc2n1	14	-5%	u	-36%	u	-34%
CCN(CC)C(=O)c1cc(-c2ccc(Cl)cc2)on1	x	x	-19%	-4%	-7%	-22%
